Drawing on PubChem BioAssay (NCI), this text covers growth inhibition for 10 compounds.

A short description of experiment [1]: NCI Yeast Anticancer Drug Screen. Data for the rad50 strain (AID 155).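 Note: 0% = growth of vehicle-only cultures of the same strain.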 The settings on record: S. cerevisiae rad50 strain growth inhibition, stronger effect = higher value. In short, it runs like this:
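Yeast carrying a defined DNA repair defect were exposed to test compounds, and growth was compared with vehicle-treated controls to give percent inhibition.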

The nature of experiment [2]: NCI Yeast Anticancer Drug Screen. Data for the mec2-1 strain (AID 157). The note with it: S. cerevisiae mec2-1 strain, stronger effect = higher value. In short, it runs like this:
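Each compound was tested on mec2-1 yeast, a strain altered in DNA damage repair or cell cycle control. Growth inhibition is reported relative to vehicle.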

Experiment [3] is described as follows: NCI Yeast Anticancer Drug Screen. Data for the sgs1 mgt1 strain (AID 161).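 Note: 0% = growth of cultures given vehicle only.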 The note with it: S. cerevisiae sgs1 mgt1 strain, stronger effect = higher value. In short, it runs like this: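 Inhibition of yeast growth, normalised to vehicle-treated controls, is reported for a strain bearing genetic alterations in DNA damage repair.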
Experiment [4] is described as follows: NCI Yeast Anticancer Drug Screen. Data for the cln2 rad14 strain (AID 165).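 Note: 0% = growth equal to vehicle treated cultures.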 The note with it: S. cerevisiae cln2 rad14 strain, stronger effect = higher value. The method, boiled down: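 Test compounds were added to cln2 rad14 yeast cultures; inhibition of growth was then determined by comparison with vehicle treatment.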
Experiment [5] is described as follows: NCI Yeast Anticancer Drug Screen. Data for the bub3 strain (AID 167). The settings on record: S. cerevisiae bub3 mutant strain, stronger effect = higher value. The method, boiled down:
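Compounds were applied to a genetically altered yeast strain carrying a cell-cycle control defect. Growth inhibition was scored against vehicle-treated controls.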

The nature of experiment [6]: NCI Yeast Anticancer Drug Screen. Data for the mlh1 rad18 strain (AID 175). The note with it: S. cerevisiae mlh1 rad18 strain growth inhibition, stronger effect = higher value. In short, it runs like this: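 Inhibition values reflect reduced growth of mutant yeast versus vehicle-treated controls following compound exposure; the mutations affect DNA damage repair.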
Where [7] appears, read: at 5.0 µM (retest, dose inferred, filed as 0.5).
[8] abbreviates: at 50.0 µM (retest, dose inferred, filed as 5.0).

Compounds without any hit were thinned out: in the full panel of roughly 79,000, 15% have a hit. Values without a mark were called inactive. Calls of active or inactive are those of the source. Cut-off read from the data, not from the text of the source: active = growth inhibition above about 70%; inactive = the rest.

On to `COc1ccc(C(CC(=O)c2ccc(C)cc2)Sc2ccccc2N)cc1` (stereo not given), for which the growth inhibition in experiment [1] (setting [7]) is 46%; in experiment [1] (setting [8]), 51%; in experiment [1] (at 50.0 µM), -9.65%; in experiment [2] (setting [7]), 52%; in experiment [2] (setting [8]), 52%; in experiment [2] (at 50.0 µM), 4.5%. The growth inhibition was -16% in experiment [3] (setting [7]); 26% in experiment [3] (setting [8]); 26.5% in experiment [3] (at 50.0 µM); 44% in experiment [4] (setting [7]); 40% in experiment [4] (setting [8]); -15.2% in experiment [4] (at 50.0 µM). Moreover, the growth inhibition is 36% in experiment [5] (setting [7]); 17% in experiment [5] (setting [8]); 27.5% in experiment [5] (at 50.0 µM); 35% in experiment [6] (setting [7]); 50% in experiment [6] (setting [8]); 8.35% in experiment [6] (at 50.0 µM).
In the case of `Brc1ccc(-c2c3ccccc3cc3c2ccc2ccccc23)cc1`, the growth inhibition in experiment [1] (setting [7]) was 1%; in experiment [1] (setting [8]), -14%; in experiment [1] (at 50.0 µM) it was 42.9%; in experiment [2] (setting [7]) it was 1%; in experiment [2] (setting [8]), -10%; in experiment [2] (at 50.0 µM), 30.2%. For the same compound, the growth inhibition in experiment [3] (setting [7]) is 2%; in experiment [3] (setting [8]) it was 1%; in experiment [3] (at 50.0 µM), 47.8%; in experiment [4] (setting [7]), -2%; in experiment [4] (setting [8]), -24%; in experiment [4] (at 50.0 µM) it was 74.5% (active). Further, the growth inhibition was -5% in experiment [5] (setting [7]); 26% in experiment [5] (setting [8]); 38.1% in experiment [5] (at 50.0 µM); -4% in experiment [6] (setting [7]); -9% in experiment [6] (setting [8]); 47.1% in experiment [6] (at 50.0 µM).
With `CCCCN1C(=O)C(=O)N(c2ccccc2)C1=O`, the growth inhibition in experiment [1] (setting [7]) is -6%; in experiment [1] (setting [8]), 5%; in experiment [1] (at 50.0 µM), 18.2%; in experiment [2] (setting [7]) it was -7%; in experiment [2] (setting [8]), 12%; in experiment [2] (at 50.0 µM) it was 32.9%. Moreover, the growth inhibition is -14% in experiment [3] (setting [7]); 1% in experiment [3] (setting [8]); 8.65% in experiment [3] (at 50.0 µM); -29% in experiment [4] (setting [7]); -17% in experiment [4] (setting [8]); 73.8% (active) in experiment [4] (at 50.0 µM). Moreover, the growth inhibition in experiment [5] (setting [7]) is -21%; in experiment [5] (setting [8]), 11%; in experiment [5] (at 50.0 µM) it was 1.55%; in experiment [6] (setting [7]) it was -5%; in experiment [6] (setting [8]), 15%; in experiment [6] (at 50.0 µM) it was 16.9%.
Turning to `CN(C)c1ccc(-c2c(C#N)c(S)n(NS(=O)(=O)c3ccccc3)c(=O)c2C#N)cc1`, the growth inhibition is 94% (active) in experiment [1] (setting [7]); 96% (active) in experiment [1] (setting [8]); 35.4% in experiment [1] (at 50.0 µM); 31% in experiment [2] (setting [7]); 95% (active) in experiment [2] (setting [8]); 75.3% (active) in experiment [2] (at 50.0 µM). Moreover, the growth inhibition in experiment [3] (setting [7]) is 38%; in experiment [3] (setting [8]), 95% (active); in experiment [3] (at 50.0 µM) it was 61.2%; in experiment [4] (setting [7]), 50%; in experiment [4] (setting [8]), 69%; in experiment [4] (at 50.0 µM), 31.8%. In addition, the growth inhibition is 45% in experiment [5] (setting [7]); 93% (active) in experiment [5] (setting [8]); 58.1% in experiment [5] (at 50.0 µM); 91% (active) in experiment [6] (setting [7]); 94% (active) in experiment [6] (setting [8]); 60.7% in experiment [6] (at 50.0 µM).
`Cc1cccc2c1Oc1cc(Cl)ccc1C2NC(=O)CCN1CCN(CCO)CC1` (stereo not given): the growth inhibition in experiment [1] (setting [7]) is 0%; in experiment [1] (setting [8]) it was 29%; in experiment [1] (at 50.0 µM) it was 38%; in experiment [2] (setting [7]), -11%; in experiment [2] (setting [8]), -13%; in experiment [2] (at 50.0 µM), -0.05%. In addition, the growth inhibition in experiment [3] (setting [7]) was -3%; in experiment [3] (setting [8]) it was 6%; in experiment [3] (at 50.0 µM), 38.1%; in experiment [4] (setting [7]) it was 11%; in experiment [4] (setting [8]), 26%; in experiment [4] (at 50.0 µM), 25.6%. In addition, the growth inhibition was -8% in experiment [5] (setting [7]); 11% in experiment [5] (setting [8]); 39.4% in experiment [5] (at 50.0 µM); 3% in experiment [6] (setting [7]); 29% in experiment [6] (setting [8]); 70.3% (active) in experiment [6] (at 50.0 µM).
Consider `N#C/C(=C/c1ccccc1B(O)O)C(=O)O`, for which the growth inhibition was -151% in experiment [1] (setting [7]); -5% in experiment [1] (setting [8]); 71.4% (active) in experiment [1] (at 50.0 µM); -49% in experiment [2] (setting [7]); -36% in experiment [2] (setting [8]); 17% in experiment [2] (at 50.0 µM). The growth inhibition in experiment [3] (setting [7]) is -61%; in experiment [3] (setting [8]), -40%; in experiment [3] (at 50.0 µM), 31.3%; in experiment [4] (setting [7]) it was -62%; in experiment [4] (setting [8]), -58%; in experiment [4] (at 50.0 µM), 13.1%. Moreover, the growth inhibition was -77% in experiment [5] (setting [7]); -96% in experiment [5] (setting [8]); -8.9% in experiment [5] (at 50.0 µM); -140% in experiment [6] (setting [7]); -65% in experiment [6] (setting [8]); 65.8% in experiment [6] (at 50.0 µM).
Turning to `C1=CC2C(c3cccc4ccccc34)O[C@H]2O1` (stereo not given in full), the growth inhibition is 39% in experiment [1] (setting [7]); 99% (active) in experiment [1] (setting [8]); 98.8% (active) in experiment [1] (at 50.0 µM); 11% in experiment [2] (setting [7]); 99% (active) in experiment [2] (setting [8]); 98.5% (active) in experiment [2] (at 50.0 µM). The growth inhibition in experiment [3] (setting [7]) was 13%; in experiment [3] (setting [8]), 99% (active); in experiment [3] (at 50.0 µM), 98.8% (active); in experiment [4] (setting [7]), 7%; in experiment [4] (setting [8]) it was 98% (active); in experiment [4] (at 50.0 µM), 98.8% (active). Further, the growth inhibition in experiment [5] (setting [7]) is 3%; in experiment [5] (setting [8]), 99% (active); in experiment [5] (at 50.0 µM), 98.4% (active); in experiment [6] (setting [7]), 28%; in experiment [6] (setting [8]) it was 99% (active); in experiment [6] (at 50.0 µM) it was 98.3% (active).
Regarding `CCCCCCCCCCSCCO`, the growth inhibition in experiment [1] (setting [7]) is 30%; in experiment [1] (setting [8]), 88% (active); in experiment [1] (at 50.0 µM), 92.7% (active); in experiment [2] (setting [7]), 51%; in experiment [2] (setting [8]), 92% (active); in experiment [2] (at 50.0 µM) it was 94% (active). The growth inhibition in experiment [3] (setting [7]) was 99% (active); in experiment [3] (setting [8]) it was 93% (active); in experiment [3] (at 50.0 µM) it was 93.5% (active); in experiment [4] (setting [7]), 78% (active); in experiment [4] (setting [8]) it was 99% (active); in experiment [4] (at 50.0 µM), 92.3% (active). Also, the growth inhibition in experiment [5] (setting [7]) was 100% (active); in experiment [5] (setting [8]) it was 97% (active); in experiment [5] (at 50.0 µM), 92.5% (active); in experiment [6] (setting [7]), 42%; in experiment [6] (setting [8]), 97% (active); in experiment [6] (at 50.0 µM), 92.7% (active).
`CCNc1cc2c3c(c1)CCCN3CCC2`: the growth inhibition is 15% in experiment [1] (setting [7]); 40% in experiment [1] (setting [8]); -15.7% in experiment [1] (at 50.0 µM); 13% in experiment [2] (setting [7]); 27% in experiment [2] (setting [8]); -20.7% in experiment [2] (at 50.0 µM). The growth inhibition in experiment [3] (setting [7]) is 14%; in experiment [3] (setting [8]), 18%; in experiment [3] (at 50.0 µM), -1.15%; in experiment [4] (setting [7]), 20%; in experiment [4] (setting [8]), 24%; in experiment [4] (at 50.0 µM) it was -46.1%. The growth inhibition in experiment [5] (setting [7]) is 15%; in experiment [5] (setting [8]) it was 30%; in experiment [5] (at 50.0 µM) it was -17%; in experiment [6] (setting [7]), 17%; in experiment [6] (setting [8]), 51%; in experiment [6] (at 50.0 µM), -10.7%.
`O=[N+]([O-])c1c(O)cccc1O`: the growth inhibition was 45% in experiment [1] (setting [7]); 98% (active) in experiment [1] (setting [8]); 99% (active) in experiment [1] (at 50.0 µM); 17% in experiment [2] (setting [7]); 99% (active) in experiment [2] (setting [8]); 99.2% (active) in experiment [2] (at 50.0 µM). Further, the growth inhibition in experiment [3] (setting [7]) is 29%; in experiment [3] (setting [8]) it was 99% (active); in experiment [3] (at 50.0 µM) it was 99.2% (active); in experiment [4] (setting [7]), 24%; in experiment [4] (setting [8]), 99% (active); in experiment [4] (at 50.0 µM), 98% (active). In addition, the growth inhibition in experiment [5] (setting [7]) is 14%; in experiment [5] (setting [8]) it was 99% (active); in experiment [5] (at 50.0 µM), 98.9% (active); in experiment [6] (setting [7]) it was 36%; in experiment [6] (setting [8]), 99% (active); in experiment [6] (at 50.0 µM), 98.5% (active).
